Assay outcomes (PubChem BioAssay)
The list is not random: actives were taken first. Their share in the collection is about 1.6%.
KCNQ2 enhance: KCNQ2 (rat) channel potentiation; CHO-K1 KCNQ2, FluxOR thallium flux fluorescence; active compounds read high; B-score at 10 µM; AID 2239; 0.54% of 310,000 active; O88943;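 active = fluorescence ratio B-score at least 3 SD of library B-scores, with initial fluorescence B-score within 3 of them, cut at about 5.3 in these data; same plate scores as AID 2156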;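 note: B-score of peak minus minimum over baseline fluorescence ratio after K+ and Tl+ stimulus; positive B-score means potentiation of KCNQ2 with more thallium influx and brighter signal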
KCNQ2 inh: blocks the rat KCNQ2 potassium channel; 1.1% of 310,000 active; B-score at 10 µM; CHO-K1 KCNQ2, FluxOR thallium flux, 20 min; active compounds read low; AID 2156;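 active = fluorescence ratio B-score at most minus 3 library SDs, with starting brightness B-score within 2 library SDs, cut at about -5.5 in these data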
Kir21 conf inh: confirmation of mouse Kir2.1 potassium channel inhibitors; Tl flux remaining, % of negative control (active compounds read low), % at 10 µM; 41% of 2,300 active; AID 2032; shares compounds with KCNQ2 enhance; Kir2.1-expressing cells, FluxOR thallium flux fluorescence; active compounds read low;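 active = Primary-screen hit whose thallium flux fell at least 3 control SD below untreated wells in both duplicates, with normal baseline fluorescence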
HEK293 Tl flux: alters thallium flux in parental HEK293 cells, Kir2.1 counter-screen; FluxOR thallium flux fluorescence; 0% = unstimulated blank wells; FluxOR signal as % of negative control (100 = no effect), % at 10 µM; shares compounds with KCNQ2 enhance; 19% of 2,300 active;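 active = dye signal at least 3 control SD above or below untreated wells in both duplicates, raw fluorescence within 3, either direction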;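 note: percent is based on the flux ratio of peak minus minimum fluorescence over baseline F0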
CHO-K1 Tl ctr: counter-screen for KCNQ2 potentiators: effect in parental CHO-K1 cells. shares compounds with KCNQ2 enhance. FluxOR thallium flux fluorescence; zero = vehicle mean+3SD, 100% = vehicle-minus-blank window. activity increase over 3SD of controls, % at 10 µM. 43% of 1,200 active;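 active = signal rise of at least 3 SD above the untreated control mean, in both duplicate wells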;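 note: counter screen of KCNQ2 potentiator hits so any rise reflects channel-independent effects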
KCNQ1 pot spec: selectivity of KCNQ2 potentiators: effect on human KCNQ1 | shares compounds with KCNQ2 enhance | CHO KCNQ1 stable, FluxOR thallium flux fluorescence; beyond 3SD, as % of vehicle-control signal | activation over 3SD threshold, % at 10 µM | 28% of 1,200 active;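 active = fluorescence ratio rise of at least 3 SD of vehicle wells above their mean, in both replicate wells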
KCNQ2 pot conf: rat KCNQ2 channel potentiator confirmation. potentiation, less the hit threshold, % at 10 µM. shares compounds with KCNQ2 enhance. 68% of 1,200 active. AID 2287. CHO-KCNQ2 cells, FluxOR thallium flux fluorescence;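 active = fluorescence ratio rising 3 SD or more over the vehicle control mean in both replicates, plus primary screen hit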;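 note: peak minus minimum thallium fluorescence divided by baseline after K/Tl stimulus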
Kir2-1 sel: selectivity of KCNQ2 potentiators: effect on mouse Kir2.1; shares compounds with KCNQ2 enhance; HEK293 Kir2.1, FluxOR thallium flux fluorescence; activity over 3SD threshold, % at 10 µM; 2% of 1,200 active; AID 2345;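 active = fluorescence ratio rise of at least 3 SD above the vehicle-control mean, seen in both replicates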
KCNQ2 W236L pot: KCNQ2 potentiators acting on retigabine-insensitive rat KCNQ2 W236L mutant; current increase over 3SD of negative controls (%), active compounds read high, % at 25 µM; CHO KCNQ2-W236L, automated patch clamp current; 10% of 940 active; shares compounds with KCNQ2 enhance;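 active = current increase at least 3 SD of the untreated controls above them in both duplicate recordings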
Large screens that a line does not name were inactive (follow-up assays come after a bar, where shown).

O=C(O)c1ccc(NC(=O)c2ccco2)c(NC(=O)c2ccco2)c1	none (no result: KCNQ2 enhance)
C=CCNC(=O)/C(C#N)=C/c1c(N2CCN(c3ccc(OC)cc3)CC2)nc2c(C)cccn2c1=O	none (no result: KCNQ2 enhance)
O=C(NNC(=S)Nc1ccccc1Cl)c1ccccc1Br	none
CC(C)CCC(CCNCc1ccccn1)c1ccc2c(c1)OCO2 (configuration not stated)	none (no result: KCNQ2 enhance) | Kir21 conf inh 57% | HEK293 Tl flux inactive
CC(C)C(NS(=O)(=O)c1ccccc1)C(=O)N1CCCC1 (configuration not stated)	none
CCC1CCC(C(=O)NC(C(=O)NCCCN2CCCCC2C)C(C)C)CC1 (configuration not stated)	none
O=C(CNS(=O)(=O)c1ccc(Cl)cc1)OCC(=O)N1CCCc2ccccc21	none (no result: KCNQ2 enhance)
COc1cc(NC(=O)c2ccno2)cc(C(=O)Nc2cccc(C(F)(F)F)c2)c1	none (no result: KCNQ2 enhance)
O=C(c1cccc([N+](=O)[O-])c1)N1CCCC(C(=O)N2CCN(c3ccccc3)CC2)C1 (configuration not stated)	none
Cc1cc(C)cc(NC(=O)/C=C/c2ccc([N+](=O)[O-])s2)c1	none (no result: KCNQ2 enhance)
CC(C)c1cc(Br)ccc1OCCCN1C(=O)NC(C)(C)C1=O	none (no result: KCNQ2 enhance) | Kir21 conf inh inactive | HEK293 Tl flux inactive
CC(C)(C)c1ccc(OCC(=O)NCc2ccco2)c(Br)c1	KCNQ2 enhance 5.4 | Kir21 conf inh inactive | HEK293 Tl flux inactive | CHO-K1 Tl ctr inactive | KCNQ1 pot spec inactive | KCNQ2 pot conf 4.0 | Kir2-1 sel inactive | KCNQ2 W236L pot inactive
Fc1ccc(-n2cc(-c3ccccc3)c3c(=S)nc[nH]c32)cc1	KCNQ2 enhance 6.36 | Kir21 conf inh inactive | HEK293 Tl flux 182.5% | CHO-K1 Tl ctr inactive | KCNQ1 pot spec inactive | KCNQ2 pot conf 7.9 | Kir2-1 sel inactive | KCNQ2 W236L pot inactive
COc1ccc(CCNC(=O)COc2ccc(N(C)S(=O)(=O)c3ccc(Cl)cc3)cc2)cc1	KCNQ2 inh -6.5 | Kir21 conf inh inactive | HEK293 Tl flux inactive
O=C(CSc1ccccc1)Nc1ccccc1N1CCOCC1	none (no result: KCNQ2 enhance) | Kir21 conf inh inactive | HEK293 Tl flux inactive
COc1cn(-c2ccccc2)nc1C(=O)Nc1ccc(C)cc1Cl	none
COC(=O)C1=C(C)N(C)C(=O)NC1c1cccc2ccccc12 (configuration not stated)	none
COc1ccccc1C(=O)NNC(=O)C(=O)NC1CCCCC1	KCNQ2 enhance 8.5 | Kir21 conf inh inactive | HEK293 Tl flux 321% | CHO-K1 Tl ctr inactive | KCNQ1 pot spec 33 | KCNQ2 pot conf 42 | Kir2-1 sel inactive | KCNQ2 W236L pot inactive
CN(C(=O)Nc1ccccc1)C1CCCCC1	none
CC12CCC(=O)N1C(C(=O)Nc1nc3ccc(S(C)(=O)=O)cc3s1)CS2 (configuration not stated)	none
CCc1ccc(S(=O)(=O)NCCc2cn3cccc(C)c3n2)s1	none (no result: KCNQ2 enhance)
CCCCC(O)(CCCC)C(=O)NN(C(=O)OC)c1ccccc1	none (no result: KCNQ2 enhance)
Cc1cccc(OCCCOc2cccc3cccnc23)c1C	none (no result: KCNQ2 enhance)
COc1cc2c(cc1OC)C(c1cc3cccc(C)c3[nH]c1=O)N(C(=O)c1ccco1)CC2 (configuration not stated)	none (no result: KCNQ2 enhance)
O=C(O)COc1ccc(/C=C/c2nc(-c3ccccc3O)n[nH]2)cc1	none
CCOC(=O)N1CCN(C(=O)CS(=O)Cc2nc(-c3ccc(OC)c(OC)c3)oc2C)CC1 (configuration not stated)	none (no result: KCNQ2 enhance)
CN(C)C(=O)NC1c2ccccc2-c2ccccc21	none (no result: KCNQ2 enhance)
CCCn1nc(NC(=O)COC)c2cc3cccc(C)c3nc21	none (no result: KCNQ2 enhance)
CC(=O)Nc1ccccc1OCC(O)CS(=O)(=O)c1ccc(C(F)(F)F)cn1 (configuration not stated)	none
